Test results as given in ChEMBL document CHEMBL1961873, “Compounds: GSK PKIS; Assays: Nanosyn kinase panel” (2012).

Legend:
[1] = target: T1, Muscle, skeletal receptor tyrosine-protein kinase (Homo sapiens) (UniProt O15146); settings: at 1 µM;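 also: reported value is the mean percent inhibition of MuSK kinase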
T1 sequence (whole entry): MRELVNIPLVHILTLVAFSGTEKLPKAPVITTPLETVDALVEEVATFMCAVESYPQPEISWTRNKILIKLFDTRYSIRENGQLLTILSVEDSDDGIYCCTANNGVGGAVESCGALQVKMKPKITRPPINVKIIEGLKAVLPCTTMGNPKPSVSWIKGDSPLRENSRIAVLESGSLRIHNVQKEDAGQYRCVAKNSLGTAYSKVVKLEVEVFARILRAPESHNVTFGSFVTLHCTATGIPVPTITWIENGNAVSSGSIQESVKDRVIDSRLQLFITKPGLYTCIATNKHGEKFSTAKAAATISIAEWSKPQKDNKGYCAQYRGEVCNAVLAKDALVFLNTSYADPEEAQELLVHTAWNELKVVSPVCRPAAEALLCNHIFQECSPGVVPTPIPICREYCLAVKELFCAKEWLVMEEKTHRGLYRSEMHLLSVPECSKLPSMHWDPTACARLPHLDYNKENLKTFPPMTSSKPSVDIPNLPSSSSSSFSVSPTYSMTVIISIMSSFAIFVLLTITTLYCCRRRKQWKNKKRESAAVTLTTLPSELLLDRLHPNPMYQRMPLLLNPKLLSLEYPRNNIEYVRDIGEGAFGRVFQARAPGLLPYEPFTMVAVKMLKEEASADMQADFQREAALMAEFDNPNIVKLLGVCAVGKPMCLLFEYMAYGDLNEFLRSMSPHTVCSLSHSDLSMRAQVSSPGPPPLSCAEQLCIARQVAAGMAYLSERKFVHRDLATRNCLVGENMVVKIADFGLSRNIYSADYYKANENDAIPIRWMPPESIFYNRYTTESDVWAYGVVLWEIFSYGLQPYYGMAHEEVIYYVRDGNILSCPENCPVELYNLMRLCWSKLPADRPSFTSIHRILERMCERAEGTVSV

[2] = target: Platelet-derived growth factor receptor alpha (Homo sapiens) (UniProt P16234); settings: at 0.1 µM
[3] = target: Platelet-derived growth factor receptor alpha (Homo sapiens) (UniProt P16234); settings: at 1 µM
[4] = system: Platelet-derived growth factor receptor alpha (Homo sapiens), P16234 [D842V]; settings: at 0.1 µM
[5] = system: Platelet-derived growth factor receptor alpha (Homo sapiens), P16234 [D842V]; settings: at 1 µM
[6] = system: Platelet-derived growth factor receptor alpha (Homo sapiens), P16234 [T674I]; settings: at 0.1 µM
[7] = system: Platelet-derived growth factor receptor alpha (Homo sapiens), P16234 [T674I]; settings: at 1 µM
[8] = system: Platelet-derived growth factor receptor alpha (Homo sapiens), P16234 [V561D]; settings: at 0.1 µM
[9] = system: Platelet-derived growth factor receptor alpha (Homo sapiens), P16234 [V561D]; settings: at 1 µM
[10] = target: Platelet-derived growth factor receptor beta (Homo sapiens) (UniProt P09619); settings: at 0.1 µM
[11] = target: Platelet-derived growth factor receptor beta (Homo sapiens) (UniProt P09619); settings: at 1 µM
[12] = target: Tyrosine-protein kinase FRK (Homo sapiens) (UniProt P42685); settings: at 0.1 µM
[13] = target: Tyrosine-protein kinase FRK (Homo sapiens) (UniProt P42685); settings: at 1 µM
[14] = target: Protein-tyrosine kinase 2-beta (Homo sapiens) (UniProt Q14289); settings: at 0.1 µM
[15] = target: Proto-oncogene tyrosine-protein kinase receptor Ret (Homo sapiens) (UniProt P07949); settings: at 0.1 µM
[16] = target: Proto-oncogene tyrosine-protein kinase receptor Ret (Homo sapiens) (UniProt P07949); settings: at 1 µM
[17] = system: Proto-oncogene tyrosine-protein kinase receptor Ret (Homo sapiens), P07949 [V804L]; settings: at 0.1 µM
[18] = system: Proto-oncogene tyrosine-protein kinase receptor Ret (Homo sapiens), P07949 [V804L]; settings: at 1 µM
[19] = system: Proto-oncogene tyrosine-protein kinase receptor Ret (Homo sapiens), P07949 [Y791F]; settings: at 0.1 µM
[20] = target: Protein-tyrosine kinase 2-beta (Homo sapiens) (UniProt Q14289); settings: at 1 µM

Chain of Platelet-derived growth factor receptor alpha (Homo sapiens), P16234 [D842V] (P16234 whole entry D842V): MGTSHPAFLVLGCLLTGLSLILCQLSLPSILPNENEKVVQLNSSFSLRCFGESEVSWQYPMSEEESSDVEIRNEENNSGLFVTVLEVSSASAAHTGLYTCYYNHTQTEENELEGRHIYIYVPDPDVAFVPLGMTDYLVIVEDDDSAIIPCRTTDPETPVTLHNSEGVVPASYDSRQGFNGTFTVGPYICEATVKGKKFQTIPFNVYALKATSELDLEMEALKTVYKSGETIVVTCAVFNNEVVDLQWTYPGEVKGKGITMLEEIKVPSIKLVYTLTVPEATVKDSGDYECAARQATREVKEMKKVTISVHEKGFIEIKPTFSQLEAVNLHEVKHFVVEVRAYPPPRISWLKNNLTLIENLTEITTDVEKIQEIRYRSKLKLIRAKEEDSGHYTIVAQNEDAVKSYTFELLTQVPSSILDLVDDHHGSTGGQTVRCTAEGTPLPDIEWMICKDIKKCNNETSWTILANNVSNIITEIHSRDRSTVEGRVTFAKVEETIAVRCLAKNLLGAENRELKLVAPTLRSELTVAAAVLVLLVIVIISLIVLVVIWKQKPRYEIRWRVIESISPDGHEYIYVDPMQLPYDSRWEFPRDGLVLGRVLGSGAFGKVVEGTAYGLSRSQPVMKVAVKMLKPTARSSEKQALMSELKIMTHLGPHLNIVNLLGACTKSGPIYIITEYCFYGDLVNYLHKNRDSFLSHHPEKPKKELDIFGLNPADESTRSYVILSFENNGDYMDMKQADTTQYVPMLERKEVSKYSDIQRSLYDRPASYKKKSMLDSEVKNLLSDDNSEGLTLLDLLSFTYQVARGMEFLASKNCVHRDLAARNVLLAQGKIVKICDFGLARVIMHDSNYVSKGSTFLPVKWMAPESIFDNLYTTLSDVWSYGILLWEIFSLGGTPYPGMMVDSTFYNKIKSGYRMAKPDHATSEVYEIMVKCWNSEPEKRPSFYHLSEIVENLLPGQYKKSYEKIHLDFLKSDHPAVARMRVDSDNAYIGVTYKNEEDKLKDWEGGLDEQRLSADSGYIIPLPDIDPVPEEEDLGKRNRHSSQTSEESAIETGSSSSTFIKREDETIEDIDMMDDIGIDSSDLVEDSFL
Chain of Platelet-derived growth factor receptor alpha (Homo sapiens) (P16234 whole entry): as the sequence (P16234 whole entry D842V) above, with V842D counted along it
Chain of Proto-oncogene tyrosine-protein kinase receptor Ret (Homo sapiens), P07949 [V804L] (P07949 whole entry V804L): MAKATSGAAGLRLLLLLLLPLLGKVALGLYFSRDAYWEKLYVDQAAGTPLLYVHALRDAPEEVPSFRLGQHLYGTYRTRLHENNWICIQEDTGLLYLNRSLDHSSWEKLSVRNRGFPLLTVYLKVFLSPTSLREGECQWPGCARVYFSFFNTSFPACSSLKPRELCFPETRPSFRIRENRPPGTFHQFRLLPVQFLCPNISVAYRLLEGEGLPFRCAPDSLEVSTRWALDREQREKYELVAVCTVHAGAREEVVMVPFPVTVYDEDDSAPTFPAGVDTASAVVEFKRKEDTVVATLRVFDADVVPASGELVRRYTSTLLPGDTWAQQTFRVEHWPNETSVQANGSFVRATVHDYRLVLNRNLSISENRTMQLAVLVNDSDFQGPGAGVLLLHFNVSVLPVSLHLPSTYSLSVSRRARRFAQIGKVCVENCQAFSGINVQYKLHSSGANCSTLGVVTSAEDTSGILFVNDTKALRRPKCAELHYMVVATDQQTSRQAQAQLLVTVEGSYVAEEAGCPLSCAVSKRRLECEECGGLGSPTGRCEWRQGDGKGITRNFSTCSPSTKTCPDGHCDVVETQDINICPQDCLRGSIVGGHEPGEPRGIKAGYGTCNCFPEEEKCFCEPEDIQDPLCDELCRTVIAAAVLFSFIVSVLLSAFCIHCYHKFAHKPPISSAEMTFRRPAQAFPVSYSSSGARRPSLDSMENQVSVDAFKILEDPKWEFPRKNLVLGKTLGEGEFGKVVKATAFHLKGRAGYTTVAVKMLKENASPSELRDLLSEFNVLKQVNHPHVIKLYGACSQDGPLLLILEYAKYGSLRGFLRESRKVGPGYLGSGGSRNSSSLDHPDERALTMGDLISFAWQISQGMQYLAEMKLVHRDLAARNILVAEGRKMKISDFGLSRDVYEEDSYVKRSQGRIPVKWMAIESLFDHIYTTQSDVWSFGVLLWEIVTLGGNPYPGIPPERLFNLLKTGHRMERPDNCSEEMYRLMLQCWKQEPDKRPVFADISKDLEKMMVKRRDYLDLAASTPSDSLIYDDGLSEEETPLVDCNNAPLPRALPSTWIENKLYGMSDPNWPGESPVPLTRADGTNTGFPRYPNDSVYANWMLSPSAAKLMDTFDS
Chain of Tyrosine-protein kinase FRK (Homo sapiens) (P42685 whole entry): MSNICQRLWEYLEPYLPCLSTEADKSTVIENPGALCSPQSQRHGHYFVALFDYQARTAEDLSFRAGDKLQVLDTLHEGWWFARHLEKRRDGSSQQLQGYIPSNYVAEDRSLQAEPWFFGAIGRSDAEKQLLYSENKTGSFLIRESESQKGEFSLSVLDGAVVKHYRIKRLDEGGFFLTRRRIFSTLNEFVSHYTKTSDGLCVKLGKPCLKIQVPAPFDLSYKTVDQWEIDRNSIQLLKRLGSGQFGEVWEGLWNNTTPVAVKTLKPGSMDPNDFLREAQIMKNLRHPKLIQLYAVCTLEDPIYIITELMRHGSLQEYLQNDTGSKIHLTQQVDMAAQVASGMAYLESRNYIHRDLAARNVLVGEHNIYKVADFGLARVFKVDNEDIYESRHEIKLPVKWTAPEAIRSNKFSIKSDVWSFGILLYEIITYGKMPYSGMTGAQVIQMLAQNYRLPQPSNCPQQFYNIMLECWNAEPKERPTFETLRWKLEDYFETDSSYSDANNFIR
Chain of Platelet-derived growth factor receptor beta (Homo sapiens) (P09619 whole entry): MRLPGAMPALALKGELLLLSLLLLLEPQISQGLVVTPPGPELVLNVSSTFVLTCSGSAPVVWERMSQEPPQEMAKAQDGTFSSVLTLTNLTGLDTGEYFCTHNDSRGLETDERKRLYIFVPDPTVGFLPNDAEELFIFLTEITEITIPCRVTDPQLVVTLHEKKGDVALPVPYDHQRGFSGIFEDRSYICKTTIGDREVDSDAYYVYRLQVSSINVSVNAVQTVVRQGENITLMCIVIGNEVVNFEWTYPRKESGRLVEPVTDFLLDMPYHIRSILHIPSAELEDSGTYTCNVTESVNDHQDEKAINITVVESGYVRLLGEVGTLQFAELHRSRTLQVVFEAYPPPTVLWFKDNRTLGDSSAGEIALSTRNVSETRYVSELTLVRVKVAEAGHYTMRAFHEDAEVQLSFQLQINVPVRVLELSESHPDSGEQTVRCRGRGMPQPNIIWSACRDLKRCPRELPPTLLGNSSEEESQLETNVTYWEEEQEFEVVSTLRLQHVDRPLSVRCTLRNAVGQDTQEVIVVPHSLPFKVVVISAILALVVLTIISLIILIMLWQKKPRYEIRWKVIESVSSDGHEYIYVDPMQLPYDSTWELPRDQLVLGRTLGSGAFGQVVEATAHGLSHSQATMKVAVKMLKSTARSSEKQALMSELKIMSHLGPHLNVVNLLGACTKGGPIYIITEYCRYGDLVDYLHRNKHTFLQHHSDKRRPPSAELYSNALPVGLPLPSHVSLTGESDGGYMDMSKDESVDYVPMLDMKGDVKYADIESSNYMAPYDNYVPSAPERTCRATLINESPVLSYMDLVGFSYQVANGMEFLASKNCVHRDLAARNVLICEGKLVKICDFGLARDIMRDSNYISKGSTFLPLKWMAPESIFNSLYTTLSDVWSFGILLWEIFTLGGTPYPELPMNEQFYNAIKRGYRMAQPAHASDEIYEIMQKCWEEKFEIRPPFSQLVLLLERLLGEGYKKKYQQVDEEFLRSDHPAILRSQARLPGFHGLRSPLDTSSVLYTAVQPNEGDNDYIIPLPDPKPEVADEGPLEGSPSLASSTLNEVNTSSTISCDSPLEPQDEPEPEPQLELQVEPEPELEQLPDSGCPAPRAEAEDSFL

Row | SMILES | inhibition [1] [%] | inhibition [2] [%] | inhibition [3] [%] | inhibition [4] [%] | inhibition [5] [%] | inhibition [6] [%] | inhibition [7] [%] | inhibition [8] [%] | inhibition [9] [%] | inhibition [10] [%] | inhibition [11] [%] | inhibition [12] [%] | inhibition [13] [%] | inhibition [14] [%] | inhibition [15] [%] | inhibition [16] [%] | inhibition [17] [%] | inhibition [18] [%] | inhibition [19] [%] | inhibition [20] [%]
1 | Cc1ccc(C(=O)NC(C)C)cc1-c1ccc(C(=O)NCC2CC2)cc1 | -2.53 | 0.96 | 2.31 | 2.27 | 2.56 | 1.13 | 4.14 | 1.87 | 2.98 | 0.76 | 2.4 | 0.01 | -0.89 | -7.76 | 2.09 | 0.64 | -0.26 | -0.17 | -0.71 | –
2 | COc1ccc2cc(-c3c(-c4ccncc4)nc(-c4ccc([S+](C)[O-])cc4C)n3C)ccc2c1 (stereo not drawn) | 0.57 | 0.98 | 12.4 | -0.45 | 2.27 | 0.22 | 2.22 | -2.47 | 5.84 | 0.23 | 5.35 | -0.28 | -0.05 | -4.54 | 2.66 | 22.2 | 1.07 | 2.78 | 2 | -2.74
3 | Cc1nnc(-c2ccc(C)c(-c3ccc(C(=O)NCc4ccc(Cl)cc4)cc3)c2)o1 | 0.1 | 4.51 | 8.84 | 3.25 | 2.53 | 6.19 | 6 | 1.34 | 2 | 1.36 | 3.27 | 1.52 | 2.43 | 6.59 | 8.83 | 2.3 | 2.03 | 2.91 | 1.1 | 10.6
4 | COc1cc2ncn(-c3cc(OCCc4ccccc4)c(C(N)=O)s3)c2cc1OC | 3.75 | 10.5 | 51.4 | 8.08 | 44.9 | 1.08 | 10.7 | 5.35 | 39.8 | 10.8 | 49.9 | 0.72 | 1.86 | 3.82 | 3.22 | 23.2 | 0.58 | 9.89 | 6.66 | 4.2
5 | CCC(=O)Nc1ccc(C)c(-c2ccc(C(=O)NCC3CC3)cc2)c1 | 0.72 | 3.2 | 11.6 | 2.61 | 3.14 | 3.93 | 4.6 | 4.95 | 3.77 | -0.7 | 0.71 | 2.5 | 2.55 | 11.8 | 7.45 | 6.85 | 1.64 | 2.22 | 4.76 | 6.44
6 | COC(=O)Nc1nc2ccc(Sc3ccc(NC(=O)Nc4cc(C(F)(F)F)ccc4F)cc3)cc2[nH]1 | 78.7 | 10.8 | 57.6 | 0.97 | 1.45 | 7.2 | 74.8 | 11.9 | 56.3 | 4.35 | 16.5 | 0.1 | 0.7 | 2.56 | 24.7 | 74.1 | 9.72 | 58 | 23 | 0.15
7 | CCc1ccc(Oc2nccc(-c3c(-c4ccc(F)cc4)ncn3C3CCNCC3)n2)cc1 | 6.47 | 2.2 | 10.4 | 1.14 | 3.96 | 4.41 | 8.8 | 2.14 | 4.49 | 1.82 | 13.8 | 0.83 | -0.45 | -1.83 | 3.04 | 7.38 | 3.58 | 4.57 | 4 | 2.07
8 | CCS(=O)(=O)c1ccc(OC)c(Nc2ncc(-c3cccc(-c4ccccc4F)c3)o2)c1 | 5.48 | 10.8 | 49.7 | 6.19 | 32.1 | 3.61 | 6.31 | 18.5 | 60.4 | 17.1 | 63.6 | 0.61 | 11.7 | 7.79 | 15.4 | 54.4 | 3.52 | 9.78 | 10.1 | 0.8
9 | O=C(NCC1CC1)c1ccc(-c2cccc(C(=O)NC3CC3)c2)cc1 | 7.49 | 8.93 | 6.92 | -0.01 | -0.59 | 4.42 | 0.5 | -0.78 | 2.85 | 9.04 | 8.57 | 1.88 | 0.07 | 1.01 | 3.9 | 7.06 | 1.77 | 7.1 | 8.82 | 8.49
10 | CS(=O)(=O)CCNCc1cc(-c2cc3c(Nc4ccc(OCc5cccc(F)c5)c(Cl)c4)ncnc3s2)cs1 | 8.6 | 9.29 | 13.6 | 2.14 | 4.9 | 8.52 | 11.1 | 4.52 | 5.56 | 4.84 | 11.2 | 4.58 | 3.68 | 4.47 | 7.3 | 7.36 | 4.33 | 7.85 | 8.47 | 4.63
11 | CCc1cccc(CC)c1/C=C/c1cncc(C(=O)NC)c1 | 0.76 | 9.56 | 7.82 | 0.6 | 1.22 | 2.23 | 2.91 | -0.14 | 3.75 | 7.91 | 9.24 | 0.72 | 2.05 | 4.52 | 6.73 | 7.18 | – | 3.16 | 5.49 | 5.62
12 | CN(C)c1ccc2c(c1)/C(=C/Nc1ccc(S(N)(=O)=O)cc1)C(=O)N2 | 46.8 | 26.7 | 66.9 | 14.4 | 65.3 | 3.45 | 28.2 | 14.9 | 60.9 | 26.8 | 71.3 | 1.57 | 2.09 | 8.05 | 20.2 | 51.5 | 12.5 | 51.1 | 11.2 | 31.7
13 | O=C1Nc2ccc(I)cc2C1=Cc1cc(Br)c(O)c(Br)c1 | 6.35 | 2.96 | 9.37 | 2.93 | 3.36 | 2.82 | 5.91 | 3.34 | 7.24 | 0.08 | 2.27 | 2.55 | 4.15 | 5.41 | 5.98 | 7.84 | 1.81 | 12 | 6.36 | 3.05
14 | Fc1ccc(-c2ncn(C3CCNCC3)c2-c2ccnc(Oc3ccc(F)c(F)c3)n2)cc1 | 4.68 | 11 | 14.7 | 2.91 | 3.42 | 1.08 | 7.95 | 2.26 | 5.74 | 5.46 | 10.6 | 2.06 | 2.77 | 4.15 | 3.19 | 7.38 | 4.74 | 11.2 | 7.7 | 11.9
15 | N#Cc1ccc(Oc2nccc(-c3c(-c4ccc(F)cc4)ncn3C3CCNCC3)n2)cc1 | 0.9 | 4.83 | 10.1 | 3.33 | 4.12 | 3.29 | 8.12 | 3.7 | 3.69 | 2.5 | 5.37 | 2.75 | 4.03 | 6.64 | 6.33 | 4.32 | 3.48 | 4.02 | 6.66 | 13.4
